Source: PubChem
JMJD2A Tudor: qHTS Assay for Inhibitors of JMJD2A-Tudor Domain | hit rate 4.4% among 390,000 | Potency, µM (doses to about 114 µM), for the others: at the top dose activity change, negative = inhibition, most hits filed as inhibitors | AlphaScreen JMJD2A-Tudor / H3K4me3 peptide binding | Lysine-specific demethylase 4A (Homo sapiens), O75164; further: potency means the concentration at half of the fitted maximal effect; on the % scale 0 is the no-effect control and ±100 the full control effect; nearly all actives have a fitted effect of over 50% in size
CtBP-E1A blk: qHTS Assay for Inhibitors of the CtBP/E1A Interaction. CtBP / adenovirus E1A interaction (AlphaScreen). AlphaScreen GST-E1A/His-CtBP binding, 1536-well; active compounds read low. activity change, % (no concentration beside the values). hit rate 0.49% among 340,000; in the data active means activity change below about -65%; inconclusive means mostly about -30% to -63%; further: on the % scale 0 is the no-effect control and ±100 the full control effect
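GST-E1A and His-tagged CtBP (125 nM each as 5X stock) were preincubated with pin-transferred compound for 2 h at 37 °C in the dark, then glutathione donor and nickel acceptor beads were added for 1 h before AlphaScreen reading.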
Six1-Eya2 inh: qHTS Assay for Inhibitors of the Six1/Eya2 Interaction; activity change, % (concentration not given with the values); Homeobox protein SIX1 (Homo sapiens) + Protein phosphatase EYA2 (Homo sapiens), …; hit rate 0.56% among 360,000; AID 651725, 2012; AlphaScreen GST-Six1/His-Eya2 binding, biochemical; active compounds read low; in the data active means activity change below about -65%; inconclusive means mostly about -30% to -63%; further: on the % scale 0 is the no-effect control and ±100 the full control effect
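AlphaScreen luminescence read after one hour at 37 °C in darkness. Pin-transferred compounds met GST-Six1 and His-Eya2 protein (5X stock 250 nM/500 nM) plus glutathione donor and Ni-chelate acceptor beads (5X, 50 ug/mL).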
BAZ2B block: qHTS Assay for Inhibitors of BAZ2B | hit rate 4.4% among 360,000 | AID 504333, 2011 | AlphaScreen BAZ2B-H3K14Ac peptide displacement | Potency, µM (series often up to 114 µM), inactives show top-dose activity change, negative = inhibition, most hits filed as inhibitors; further: potency means the concentration at half of the fitted maximal effect; on the % scale 0 is the no-effect control and ±100 the full control effect; nearly all actives have a fitted effect of over 60% in size
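AlphaScreen displacement: compounds (up to 110uM) incubated 30 min at room temperature with a preformed 50 nM BAZ2B/50 nM biotinylated H3K14Ac peptide complex in PBS pH 7.4 with Tween-20. Donor and acceptor beads at 10 ug/mL final added, 20 min light-protected before reading.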
HP1b binding inh: HTS for Inhibitors of HP1-beta Chromodomain Interactions with Methylated Histone Tails; hit rate 0.56% among 390,000; AID 540317, 2011; Potency, µM (doses to about 114 µM), for the others: top-dose activity change, negative = inhibition, most hits filed as inhibitors; AlphaScreen HP1-beta / biotin-H3K9me3 peptide binding; further: potency means the concentration at half of the fitted maximal effect; nearly all actives have a fitted effect of over 70% in size
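Compound inhibition of the preformed complex between 50 nM HP1-beta and 50 nM biotinylated H3K9me3 peptide was read by AlphaScreen. Buffer was PBS pH 7.4 with 0.01% Tween-20. Incubations ran 30 min at room temperature, with 10 ug/mL donor/acceptor beads.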
G9a inh: qHTS Assay for Inhibitors of Histone Lysine Methyltransferase G9a; Histone-lysine N-methyltransferase EHMT2 (Homo sapiens), Q96KQ7; G9a H3K9 monomethylation, AlphaScreen, 2 h; Potency, µM (top dose mostly 102 µM), inactives show at the top dose activity, negative = inhibition, actives largely listed as inhibitors; hit rate 8.8% among 350,000; AID 504332, 2011; further: potency means the concentration at half of the fitted maximal effect; on the % scale 0 is the no-effect control and ±100 the full control effect; nearly all actives have a fitted effect of over 75% in size
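Signal arises when biotinylated H3K9 peptide, once monomethylated, bridges streptavidin donor and antibody-captured acceptor beads. Enzyme at 20 nM was preincubated 15 min with test compounds; peptide 500 nM and SAM 20 uM then reacted for 2 h.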
Active calls of the source: *; ! = not confirmed by another sample; [ ] = dose if it differs, or a comment. The list is not random: actives were taken first. Their share in the collection is about 10%. Unless noted, the call rests on the fitted dose curve; in most records, active means well fitted inhibition curve with a large enough effect; inconclusive means small, poorly fitted or top-dose-only effect; inactive means no such curve, though single readings can be large or run the other way.

For O=C(NCCC1=CCCCC1)C1CCN(C(=O)N2CCOc3ccccc32)CC1 the results were JMJD2A Tudor -16%, BAZ2B block -4%, HP1b binding inh 19% and G9a inh -10%[59 µM].
`CC(C)(C)OC(=O)N1CCC(c2c(C(=O)Nc3ccc4c(c3)OCO4)cnn2-c2ccc(F)cc2F)CC1` gave JMJD2A Tudor inconclusive, BAZ2B block inconclusive, HP1b binding inh -11% and G9a inh -41%[59 µM].
For COc1ccc(-c2csc3ncnc(N4CCN(c5ccccc5OC)CC4)c23)cc1 the results were JMJD2A Tudor inconclusive, CtBP-E1A blk -28, Six1-Eya2 inh -14, BAZ2B block -35%, HP1b binding inh inconclusive and G9a inh 45µM*.
For Cc1ccc(OC(C)C(=O)Nc2ccccc2C(=O)N2CCN(C)CC2)cc1 (configuration not stated) the results were JMJD2A Tudor -4%, CtBP-E1A blk -1, Six1-Eya2 inh -5, BAZ2B block -22%, HP1b binding inh 2% and G9a inh 40µM*.
Screening Cn1nc(-c2ccc(F)cc2)nc2c(=O)n(C)c(=O)nc1-2 returned JMJD2A Tudor -3%[57.1 µM] and HP1b binding inh 14%[57 µM].
COc1cccc2[nH]c3c(N4CCCCC4)ncnc3c12 was read as JMJD2A Tudor -3%, CtBP-E1A blk 0, Six1-Eya2 inh -2, HP1b binding inh inconclusive and G9a inh inconclusive.
OCC1(CC2CCCCO2)CCN(C/C=C/c2ccccc2)CC1 (configuration not stated) was read as JMJD2A Tudor -4%, CtBP-E1A blk 0, Six1-Eya2 inh -3, BAZ2B block 16%, HP1b binding inh 23% and G9a inh 8%.
Screening CC1=C(C(=O)Nc2cccnc2)C(c2ccc(F)cc2)n2nc(SCc3ccccc3)nc2N1 (configuration not stated) returned JMJD2A Tudor 0%, BAZ2B block -34%, HP1b binding inh 21% and G9a inh -2%[59 µM].
For CCOc1ccc2cc(-c3nnc(Nc4ccc(C)cc4)s3)c(=O)oc2c1 the results were JMJD2A Tudor -11%, BAZ2B block -26%, HP1b binding inh 32% and G9a inh -40%[59 µM].
For COc1ccc(C(=O)NC(=S)Nc2ccc(S(N)(=O)=O)cc2)cc1 the results were JMJD2A Tudor -15%, CtBP-E1A blk 0, Six1-Eya2 inh -1, BAZ2B block -10%, HP1b binding inh 18% and G9a inh inconclusive.
Screening Oc1ccc(N=Nc2n[nH]c(-c3ccc(Br)cc3)n2)cc1 returned JMJD2A Tudor -13%, CtBP-E1A blk -19, Six1-Eya2 inh -22, BAZ2B block -2%, HP1b binding inh 7% and G9a inh 24%[59 µM].
Screening CCCCN1CCCc2cc(CN(CCCN3CCOCC3)C(=O)Nc3ccc(CC)cc3)ccc21 returned JMJD2A Tudor 7.9µM*, BAZ2B block inconclusive, HP1b binding inh -13% and G9a inh 8.9µM*.
For Cc1cccc(OCC(=O)N(Cc2cccs2)C2CCS(=O)(=O)C2)c1C (configuration not stated) the results were JMJD2A Tudor -12%, CtBP-E1A blk -3, Six1-Eya2 inh 4, BAZ2B block 13%, HP1b binding inh 24% and G9a inh 50µM*.
`CCOc1ccc(NC(=O)COc2ccc(-n3cnnn3)cc2)cc1` gave JMJD2A Tudor -8%, CtBP-E1A blk 5, Six1-Eya2 inh 7, BAZ2B block -1%, HP1b binding inh 67% and G9a inh 39%[12.7 µM].
For Cc1onc(-c2ccccc2)c1C(=O)NC(=S)NNC(=O)c1ccncc1 the results were JMJD2A Tudor -13%, CtBP-E1A blk 8, Six1-Eya2 inh -6, BAZ2B block 2%, HP1b binding inh 5% and G9a inh 4%[59 µM].
OC(COc1ccccc1)CN1CCCC1 (configuration not stated) was read as JMJD2A Tudor 56µM*, CtBP-E1A blk 4, Six1-Eya2 inh 11, BAZ2B block 79µM*, HP1b binding inh 0% and G9a inh -29%.
For Cc1ccc(C2C(C(=O)c3ccco3)=C(O)C(=O)N2c2nnc(C)s2)cc1 (configuration not stated) the results were JMJD2A Tudor 79µM*, CtBP-E1A blk -1, Six1-Eya2 inh -2, BAZ2B block -33% and HP1b binding inh 17%.
`[O-]/C(=C(\C(=S)NCc1ccccc1)[n+]1ccccc1)c1ccc(Cl)cc1` gave JMJD2A Tudor inconclusive, CtBP-E1A blk -7, Six1-Eya2 inh -12, BAZ2B block -36%, HP1b binding inh inconclusive and G9a inh 22µM*.
Screening O=C1CCC2=C1C1(CCCC1)N=C(Nc1nc3ccccc3o1)N2 returned JMJD2A Tudor -22%.
COCCn1nnnc1C(c1ccc2ncccc2c1)N1CCN(c2ccccc2F)CC1 (configuration not stated) was read as JMJD2A Tudor -25%, CtBP-E1A blk 8, Six1-Eya2 inh 0, BAZ2B block 50µM*, HP1b binding inh 31% and G9a inh 8.9µM*.
`CCc1ccc(C(=O)CC2(O)C(=O)N(CCc3ccccc3)c3ccc(Cl)cc32)cc1` (configuration not stated) gave JMJD2A Tudor -16%, BAZ2B block -4%, HP1b binding inh 15% and G9a inh -2%[59 µM].
For Cc1ccccc1OCc1nnc(SCCN2CCCC2)n1-c1ccccc1 the results were JMJD2A Tudor -4%, CtBP-E1A blk -8, Six1-Eya2 inh -8, BAZ2B block 79µM*, HP1b binding inh 23% and G9a inh -32%.
O=C(NNS(=O)(=O)c1ccccc1[N+](=O)[O-])c1ccc(O)cc1 was read as JMJD2A Tudor 5.6µM*, CtBP-E1A blk -2, Six1-Eya2 inh 6, BAZ2B block 50µM*, HP1b binding inh inconclusive and G9a inh inconclusive.
Screening COc1ccc(SN=C2C(C)=CC(=O)C=C2C)cc1 returned JMJD2A Tudor inconclusive, CtBP-E1A blk -12, Six1-Eya2 inh -16, BAZ2B block inconclusive, HP1b binding inh inconclusive and G9a inh 16µM*.
Cc1cccc(CNS(=O)(=O)c2ccc3[nH]c(=O)ccc3c2)c1 was read as JMJD2A Tudor 0%, BAZ2B block 0%, HP1b binding inh 32%[57 µM] and G9a inh 0%[59 µM].
CC(C)Oc1ccc(CNC(=O)Cn2ncn3nc(-c4cccs4)cc3c2=O)cc1 was read as JMJD2A Tudor -5%, BAZ2B block -21%, HP1b binding inh 22% and G9a inh -44%[59 µM].
